This is one part of a sample in which hits are shown more often than they occur.
CHX counter: counter-screen for Shiga toxin inhibitors: cycloheximide protein synthesis inhibition; cell reporter, cycloheximide protein synthesis inhibition counterscreen; max response, %; 300,000 compounds, 12% hits; AID 2314; in the data active = max response mostly above about 13%, no sharp cut-off; inactive = mostly below about 14%; also: read at 38.3 µM for the half of the compounds with a filed dose; 0% is about no effect
Lassa entry inh: Lassa virus entry inhibition; Potency, µM (series often up to 37.9 µM), for inactives: at the highest dose activity change, negative = inhibition, most hits filed as inhibitors; Lassa virus pseudotype entry inhibition, cell reporter; 300,000 compounds, 1.2% hits; calls by dose curve; tested in HEK293 cells; also: potency is read from the fitted curve at half-maximal effect; % is scaled to controls: 0 for no effect and ±100 for the full control effect; nearly all actives have a fitted effect of over 50% in size
Shiga inhibitor: inhibitors of Shiga toxin in Vero cells. Vero cells, Shiga toxin protein synthesis inhibition reporter. inhibition, % at 38.7 µM. 290,000 compounds, 9.2% hits. AID 2315; in the data active = inhibition mostly above about 28%, no sharp cut-off; inactive = mostly below about 43%; also: 0% is about no effect
AMA1 RON2 block: AMA1-RON2 (P. falciparum) interaction inhibition; 360,000 compounds, 0.2% hits; AlphaScreen AMA1-biotinylated RON2 peptide binding; Potency, µM (highest dose often 58.2 µM), without a hit: at the top dose activity change, negative = inhibition, hits mostly inhibitors; active = well fitted inhibition curve with a large enough effect; inconclusive = small, poorly fitted or top-dose-only effect; inactive = no such curve, though single readings can be large or run the other way;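 also: potency is read from the fitted curve at half-maximal effect; 0% = vehicle wells and -100% = peptide control; nearly all actives have a fitted effect of over 45% in size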
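AMA1 (3D7) with his tag at 25 nM final met compounds first, then biotinylated RON2 peptide at 25 nM; detection used donor plus acceptor beads, 10 µg/mL apiece, read by AlphaScreen after 30 min at room temperature.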
MARV entry inh: blocks Marburg virus binding to or entry into cells | Marburg virus pseudotyped entry inhibition, cell reporter | Potency, µM (doses to about 37.8 µM), for the others: at the top dose activity change, negative = inhibition, actives largely listed as inhibitors | 300,000 compounds, 1.8% hits | AID 540276; calls by dose curve; tested in HEK293 cells; also: potency is read from the fitted curve at half-maximal effect; % is scaled to controls: 0 for no effect and ±100 for the full control effect
An asterisk follows results filed as active; ? = inconclusive; . = not tested or not shown; [ ] = dose if it differs, or a comment.

SMILES	CHX counter	Lassa entry inh	Shiga inhibitor	AMA1 RON2 block	MARV entry inh
Cc1ccc(NC(=O)N2CCCc3ccccc32)cc1	31*	29%	86*	3%	-8%[46.1 µM]
CCn1c(SCC(=O)Nc2ccc3[nH]c(=O)[nH]c3c2)nc2ccccc21	.	0%	.	-7%[11.6 µM]	-21%
O=C(CCc1nnc(Cc2ccc(-c3ccccc3)cc2)o1)NCCc1ccccn1	9	-3%[46.1 µM]	8	27%	13%[46.1 µM]
Cc1oc(C(C)(C)C)cc1C(=O)Nc1cccc(/C=C/C(=O)O)c1	3	6%	54	15%	14%
CCOC(=O)CSc1nc2ccccc2n1CC(=O)N(C(C)C)C(C)C	-4	-3%	-12	13%	?
Clc1ccc([C@@H](c2ccccc2Cl)C(Cl)Cl)cc1	.	.	.	.	-12%
CN(C)S(=O)(=O)c1cccc(NC(=O)CSc2nc3ccccc3n2-c2ccccc2)c1	6	?	-7	-6%	?
CCOC(=O)c1ccc(N2C(=O)c3n[nH]c(-c4ccco4)c3C2c2ccc(OCC)cc2)cc1 (centres undefined)	.	?	.	.	11µM*
Cc1oc(C(C)(C)C)cc1C(=O)Nc1ccc2c(c1)OCO2	32*	-17%	79*	-25%	?
O=C(CCc1c[nH]c2ccccc12)NC1CC1	-2	8%	-12	0%	0%[46.1 µM]
Cc1cc(C)c2c(=N)c3ccccc3n(CCCCCCCCn3c4ccccc4c(=N)c4c(C)cc(C)nc43)c2n1	.	?	.	?	7.1µM*
CC(C)Oc1ccc(CN2CCC2(C)C(=O)Nc2cccc(Oc3ccccc3)c2)cc1 (centres undefined)	.	.	.	1%	.
Cn1cc(Cl)c(C(=O)Nc2nc3ccc(Cl)cc3s2)n1	57*	?	71*	-7%	1%
Cc1ccc(NC(=O)N2CCc3ccccc32)cc1	21*	?	20	3%	?
CC(C)NC(=O)CSc1nc2ccccc2n1CC(=O)N(C(C)C)C(C)C	20*	8%[46.1 µM]	46*	0%	2%[46.1 µM]
CN(C)S(=O)(=O)c1ccc(NC(=O)CSc2nc3ccccc3n2-c2ccccc2)cc1	-3	18µM*	-6	-17%	?
Cc1noc(C)c1C(=O)Nc1nc2ccc(F)cc2s1	.	.	.	-3%	.
CCOc1ccc(NCc2nnc(SCc3ccc(Cl)cc3)n2-c2ccccc2)cc1	-2	?	-1	32µM*	?
Cc1ccccc1-n1nnnc1SCC(=O)NCC1CCCO1 (centres undefined)	4	-1%	-2	-3%	21%
C/C(=N\NS(=O)(=O)c1ccc(C)c([N+](=O)[O-])c1)c1ccc2c(c1)OCO2	27*	.	19	0%	.
CN(CC(=O)Nc1cccc(F)c1)C(=O)c1ccccc1-n1cnnn1	.	8%	.	-12%	5%[46.1 µM]
O=C(/C=C/c1ccccc1)NCCSCc1ccccc1	31	4%	44*	9%	11%
C[C@@H]1CN([C@H](C)CO)C(=O)c2c(c3ccccc3n2C)-c2ccccc2CO[C@H]1CN(C)Cc1ccc(Oc2ccccc2)cc1	.	.	.	-22%	.
C/C(=N\NS(=O)(=O)c1ccccc1)c1ccc2c(c1)OCO2	12*	1%[46.1 µM]	16	14%	-12%[46.1 µM]
COc1ccc(-c2nn(-c3ccccc3)cc2C(=O)N2c3ccc(C)cc3C3CN(C)CCC32)cc1 (centres undefined)	0	11µM*	-5	?	?
SMILES	CHX counter	Lassa entry inh	Shiga inhibitor	AMA1 RON2 block	MARV entry inh
Cc1noc(C)c1C(=O)Nc1nc2ccc(Cl)cc2s1	42*	.	89*	21%	.
Cc1[nH]c2ccccc2c1C(=O)CSC(=S)N1CCOCC1	17*	4%	84*	-5%	?
COCc1cc(C)nc2sc(C(=O)Nc3ccc(C(C)=O)cc3)c(N)c12	.	5%[46.1 µM]	.	.	?
Cc1ccc(C(=O)NC2CCCc3c2cnn3-c2ccc(F)cc2F)cn1 (centres undefined)	-1	.	-6	.	.
O=C(Nc1nc2ccc(S(=O)(=O)N3CCCC3)cc2s1)c1ccco1	15	3%	-1	-22%	?
CC(=O)N[C@H](C(=O)O)C(C)(C)SN=O	.	1%	.	.	?
COc1ccc2c(COC(=O)c3cccc(S(=O)(=O)NCC(C)C)c3)cc(=O)oc2c1	20*	?	37	8%	-15%
O=C(Nc1nc2ccc(Cl)cc2s1)c1ccco1	41*	11µM*	62*	-12%	?
COc1ccc(/C=C/C(=O)NCCSCc2ccco2)cc1	17*	-12%	36	26%	9%
Cc1ccccc1-n1c(SC(C)C(=O)NCC2CCCO2)nnc1-c1ccncc1 (centres undefined)	.	14%	.	3%	-11%[46.1 µM]
CCOC(=O)c1ccc(N2C(=O)c3n[nH]c(C)c3C2c2ccccc2)cc1 (centres undefined)	-4	-20%	-15	0%	?
